Results filed as inconclusive are left out. Active and inactive are the calls of the source. The calls were made as follows: active = hit-call score of the fitted dose curve at least 0.9, where 1 is the maximum; inconclusive = response in the unintended direction; inactive = score below 0.9.
Legend:
[1] = biological target: rat Monoamine Oxidase, MAO-B, Peripheral (MAOBP), Maob (gene 25750) (UniProt P19643); experiment: NVS_ENZ_rMAOBP: NovaScreen (NVS) Enzymatic Assay for rat Monoamine Oxidase, MAO-B, Peripheral (MAOBP) (AID 2283242)
[2] = biological target: Adenosine receptor A1 (Bos taurus) (UniProt P28190); experiment: NVS_GPCR_bAdoR_NonSelective: NovaScreen (NVS) G Protein-Coupled Receptor Assay for bovine Adenosine Receptor (AdoR), Non-selective Binding (AID 2283244)
Summary of the method: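 Cell-free binding with membranes from bovine striatum: radioligand displaced by test chemical, read after 1 h by filtration and scintillation. Single-point 25 uM duplicate primary, 50 uM top concentration in follow-up curves, DMSO baseline.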

[3] = biological target: human Serotonin, 5-Hydroxytryptamine Receptor 2A (5HT2A), HTR2A (gene 3356) (UniProt P28223); experiment: NVS_GPCR_h5HT2A: NovaScreen (NVS) G Protein-Coupled Receptor Assay for human Serotonin, 5-Hydroxytryptamine Receptor 2A (5HT2A) (AID 2283249)
Summary of the method: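 Radioligand displacement on human cortex tissue extract, counted by filtration and scintillation 1.5 h post-dosing. Initial single-concentration screen at 25 uM in duplicate, concentration series in follow-up; DMSO as baseline.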

[4] = biological target: guinea pig Opioid, Kappa 1 Receptor (OpiateK), OPRK1 (gene 100135587) (UniProt P41144); experiment: NVS_GPCR_gOpiateK: NovaScreen (NVS) G Protein-Coupled Receptor Assay for guinea pig Opioid, Kappa 1 Receptor (OpiateK) (AID 2283252);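 also: radioligand displacement from kappa opioid receptor in guinea pig cerebellar membranes; active means reduced radioligand binding relative to DMSO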
Summary of the method: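 Radioligand competition binding using guinea pig cerebellum membrane fraction; 2 h exposure; filter radiodetection. Single concentration 25 uM (duplicate), follow-up concentration-response for actives.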

[5] = system: bovine Histamine 1 Receptor (H1), gene 281231; experiment: NVS_GPCR_bH1: NovaScreen (NVS) G Protein-Coupled Receptor Assay for bovine Histamine 1 Receptor (H1) (AID 2283246)
Summary of the method: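 Hits from a 25 uM duplicate primary screen were retested in concentration series (top 50 uM); binding measured as scintillation-counted displacement of radioligand from bovine cerebellar membranes after 1 h, normalised to DMSO.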

[6] = system: guinea pig Muscarinic, Peripheral (Mperiperal) Receptor, Non-selective Binding, gene 100379235; experiment: NVS_GPCR_gMPeripheral_NonSelective: NovaScreen (NVS) G Protein-Coupled Receptor Assay for guinea pig Muscarinic, Peripheral (Mperiperal) Receptor, Non-selective Binding (AID 2283250)
Summary of the method: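 Screened in duplicate at 25 uM, hits retested in concentration series to 50 uM max, using bladder membrane radioligand displacement from guinea pig. Filtration and scintillation counting 1 h post-dose, fitted relative to DMSO.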

[7] = biological target: human Serotonin, 5-Hydroxytryptamine Receptor 5A (5HT5A), HTR5A (gene 3361) (UniProt P47898); experiment: NVS_GPCR_h5HT5A: NovaScreen (NVS) G Protein-Coupled Receptor Assay for human Serotonin, 5-Hydroxytryptamine Receptor 5A (5HT5A) (AID 2283251)
Summary of the method: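 Membranes from HEK293 cells, radioligand binding read by filtration and scintillation after 1 h. Single-concentration duplicate testing at 25 uM, then concentration-response for actives; positive-direction fitting relative to DMSO.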

[8] = system: guinea pig Leukotriene B4 Receptor (LTB4), gene 100379538; experiment: NVS_GPCR_gLTB4: NovaScreen (NVS) G Protein-Coupled Receptor Assay for guinea pig Leukotriene B4 Receptor (LTB4) (AID 2283247)
Summary of the method: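 Membranes from guinea pig spleen incubated 2 h with radioligand and compound; bound counts measured by filtration and scintillation. Screened first at 25 uM in duplicate, then actives titrated to a 50 uM top concentration relative to DMSO.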

[9] = NVS_GPCR_bNPY_NonSelective: NovaScreen (NVS) G Protein-Coupled Receptor Assay for bovine Neuropeptide Y (NPY) Receptor, Non-selective Binding (AID 2283245)
Summary of the method: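 Displacement of radioligand from bovine hippocampal membrane receptors, read by filtration and scintillation counting after 1 hour. Concentration-response to a top of 50 uM followed a 25 uM duplicate primary screen. Loss of signal versus DMSO.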

[10] = biological target: guinea pig Leukotriene D4 Receptor (LTD4), CYSLTR1 (gene 100135514) (UniProt Q2NNR5); experiment: NVS_GPCR_gLTD4: NovaScreen (NVS) G Protein-Coupled Receptor Assay for guinea pig Leukotriene D4 Receptor (LTD4) (AID 2283248)
Summary of the method: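 Guinea pig lung membrane preparation; bound radioligand measured by filter scintillation after 1 h, loss of signal versus DMSO marking displacement. Compounds tested at 25 uM in duplicate, hits retested to max 50 uM.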

Sequence of guinea pig Opioid, Kappa 1 Receptor (OpiateK), OPRK1 (gene 100135587) (P41144 whole entry, looked up): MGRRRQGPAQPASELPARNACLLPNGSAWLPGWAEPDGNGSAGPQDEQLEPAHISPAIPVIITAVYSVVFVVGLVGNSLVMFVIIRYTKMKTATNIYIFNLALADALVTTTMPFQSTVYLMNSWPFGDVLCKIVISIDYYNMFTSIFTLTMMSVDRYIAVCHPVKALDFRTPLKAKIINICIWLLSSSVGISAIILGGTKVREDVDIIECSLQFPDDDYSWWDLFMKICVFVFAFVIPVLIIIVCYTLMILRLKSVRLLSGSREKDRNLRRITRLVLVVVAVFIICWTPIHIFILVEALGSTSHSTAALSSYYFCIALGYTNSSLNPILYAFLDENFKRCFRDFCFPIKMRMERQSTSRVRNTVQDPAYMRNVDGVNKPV
Sequence of Adenosine receptor A1 (Bos taurus) (P28190 whole entry, looked up): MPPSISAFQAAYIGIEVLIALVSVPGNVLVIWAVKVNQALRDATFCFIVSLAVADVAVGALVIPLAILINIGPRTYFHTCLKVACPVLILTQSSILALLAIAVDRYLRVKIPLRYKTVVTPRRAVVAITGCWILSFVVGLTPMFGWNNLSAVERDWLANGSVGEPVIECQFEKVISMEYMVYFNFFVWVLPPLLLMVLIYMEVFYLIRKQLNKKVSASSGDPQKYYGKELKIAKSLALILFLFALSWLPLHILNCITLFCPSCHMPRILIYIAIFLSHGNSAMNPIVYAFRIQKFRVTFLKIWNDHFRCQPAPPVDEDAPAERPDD
Sequence of human Serotonin, 5-Hydroxytryptamine Receptor 5A (5HT5A), HTR5A (gene 3361) (P47898 whole entry, looked up): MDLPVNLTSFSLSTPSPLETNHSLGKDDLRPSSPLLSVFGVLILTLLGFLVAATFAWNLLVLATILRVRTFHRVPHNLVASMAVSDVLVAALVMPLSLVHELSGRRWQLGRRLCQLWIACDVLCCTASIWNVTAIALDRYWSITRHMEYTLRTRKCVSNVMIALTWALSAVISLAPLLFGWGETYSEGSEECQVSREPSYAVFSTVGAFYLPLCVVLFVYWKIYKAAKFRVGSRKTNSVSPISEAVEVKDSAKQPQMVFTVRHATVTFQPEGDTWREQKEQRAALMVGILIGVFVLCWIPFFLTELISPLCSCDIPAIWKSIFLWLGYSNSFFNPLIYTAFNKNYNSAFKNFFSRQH
Sequence of rat Monoamine Oxidase, MAO-B, Peripheral (MAOBP), Maob (gene 25750) (P19643 whole entry, looked up): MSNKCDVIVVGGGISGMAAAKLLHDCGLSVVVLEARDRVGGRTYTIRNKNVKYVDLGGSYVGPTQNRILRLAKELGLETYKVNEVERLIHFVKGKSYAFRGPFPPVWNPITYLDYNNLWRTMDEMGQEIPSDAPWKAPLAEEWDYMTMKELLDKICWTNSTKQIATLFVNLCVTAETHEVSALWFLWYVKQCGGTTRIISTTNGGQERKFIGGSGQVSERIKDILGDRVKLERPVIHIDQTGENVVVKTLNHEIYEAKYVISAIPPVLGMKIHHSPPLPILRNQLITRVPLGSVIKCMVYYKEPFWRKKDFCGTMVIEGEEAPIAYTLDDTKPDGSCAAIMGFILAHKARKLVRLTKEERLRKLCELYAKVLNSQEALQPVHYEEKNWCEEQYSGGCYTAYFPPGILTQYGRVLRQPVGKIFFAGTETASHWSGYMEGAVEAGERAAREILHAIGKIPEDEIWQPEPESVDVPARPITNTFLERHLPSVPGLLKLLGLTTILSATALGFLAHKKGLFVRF
Sequence of human Serotonin, 5-Hydroxytryptamine Receptor 2A (5HT2A), HTR2A (gene 3356) (P28223 whole entry, looked up): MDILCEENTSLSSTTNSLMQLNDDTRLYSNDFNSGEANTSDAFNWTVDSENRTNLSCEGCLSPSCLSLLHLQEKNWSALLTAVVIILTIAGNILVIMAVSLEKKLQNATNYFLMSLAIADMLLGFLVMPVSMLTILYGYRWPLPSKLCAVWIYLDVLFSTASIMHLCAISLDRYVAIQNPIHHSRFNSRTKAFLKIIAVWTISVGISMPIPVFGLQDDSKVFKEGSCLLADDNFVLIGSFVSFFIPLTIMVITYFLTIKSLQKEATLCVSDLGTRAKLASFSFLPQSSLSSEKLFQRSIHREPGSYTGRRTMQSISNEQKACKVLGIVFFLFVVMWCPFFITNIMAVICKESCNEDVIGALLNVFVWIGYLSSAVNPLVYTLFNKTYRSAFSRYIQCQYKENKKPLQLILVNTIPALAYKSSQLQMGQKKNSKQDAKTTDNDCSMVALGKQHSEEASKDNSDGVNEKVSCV
Sequence of guinea pig Leukotriene D4 Receptor (LTD4), CYSLTR1 (gene 100135514) (Q2NNR5 whole entry, looked up): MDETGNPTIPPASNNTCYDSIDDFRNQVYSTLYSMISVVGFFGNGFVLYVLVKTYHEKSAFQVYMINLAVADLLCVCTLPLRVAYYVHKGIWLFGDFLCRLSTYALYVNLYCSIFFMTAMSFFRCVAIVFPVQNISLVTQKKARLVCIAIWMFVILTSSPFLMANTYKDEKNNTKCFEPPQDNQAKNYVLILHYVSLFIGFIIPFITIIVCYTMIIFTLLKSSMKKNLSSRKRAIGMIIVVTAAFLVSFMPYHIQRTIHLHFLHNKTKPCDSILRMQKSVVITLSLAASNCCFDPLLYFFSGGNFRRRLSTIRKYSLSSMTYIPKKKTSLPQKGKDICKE

ClC1=C(Cl)[C@]2(Cl)[C@H]3[C@H]([C@@H]4C=C[C@H]3C4)[C@@]1(Cl)C2(Cl)Cl
outcome [1]: inactive

Clc1ccc(Cl)c(Cl)c1
outcome [1]: inactive

CCOc1cccc(C2(N3CCN(c4ccccc4)CC3)CCC(C)CC2)c1 (stereo not given)
outcome [2]: inactive

COP(=S)(OC)SCN1C(=O)c2ccccc2C1=O
outcome [3]: inactive

CCCSC(=O)N(CCC)CCC
outcome [4]: inactive

CCOC(=O)[C@]1(c2ccccc2)Oc2ccccc2[C@@H]1N
AC50 [1]: 2.44 µM (active) | AC50 [5]: 7.49 µM (active) | AC50 [3]: 3.91 µM (active) | AC50 [6]: 13.3 µM (active) | AC50 [7]: 0.659 µM (active)

CC(C)N(Cc1ccccc1)C(=O)C(C)(C)C
AC50 [4]: 15.7 µM (active)

O=[N+]([O-])c1ccc(Oc2ccc(Cl)cc2Cl)cc1
outcome [6]: inactive

C[C@]12C=CC3=C4CCC(=O)C=C4CC[C@H]3[C@@H]1CC[C@@H]2O
outcome [5]: inactive | AC50 [8]: 2.88 µM (active)

O=C(N[C@H](c1ccccc1)[C@@H]1CN2CCC1CC2)c1c(Cl)ccc(C(F)(F)F)c1Cl
AC50 [3]: 37.5 µM (active) | outcome [6]: inactive | AC50 [4]: 0.0235 µM (active)

O=[N+]([O-])C(Br)(CO)CO
AC50 [2]: 16.5 µM (active) | outcome [3]: inactive | AC50 [4]: 25 µM (active)

Cn1cc(-c2ccccc2)c(=O)c(-c2cccc(C(F)(F)F)c2)c1
outcome [1]: inactive

CN(C)c1ccc(C(=O)c2ccc(N(C)C)cc2)cc1
AC50 [1]: 18.6 µM (active)

Nc1cc(Cl)cc(C(=O)O)c1Cl
outcome [1]: inactive

CO[C@@H]1[C@H](OC(=O)NC(=O)CCl)CC[C@]2(CO2)[C@H]1[C@@]1(C)O[C@@H]1CC=C(C)C
outcome [1]: inactive

CC(C)(O)c1cnn2c(-c3ccc(F)c(-c4c(F)cccc4C#N)c3)cnc2n1
outcome [1]: inactive

[Cl-].[Cl-].[Hg+2]
AC50 [1]: 9.04 µM (active) | AC50 [2]: 19.1 µM (active) | AC50 [9]: 12 µM (active) | AC50 [10]: 1.4 µM (active) | AC50 [6]: 9.07 µM (active) | AC50 [7]: 1.59 µM (active) | AC50 [4]: 13.5 µM (active)

O=C(Oc1ccc(Br)cc1)N1CCN2CCC1CC2
AC50 [6]: 15 µM (active)

O=C(Nc1ccccc1)c1ccccc1I
outcome [9]: inactive

CC(C)COC(=O)c1ccccc1C(=O)OCC(C)C
outcome [1]: inactive

CCCCCOC(=O)c1ccccc1C(=O)OCCCCC
outcome [4]: inactive

CCC[CH2][Sn]([Cl])([CH2]CCC)[CH2]CCC
AC50 [9]: 3.07 µM (active) | AC50 [8]: 15.8 µM (active) | AC50 [10]: 1.86 µM (active) | AC50 [3]: 32.6 µM (active) | AC50 [6]: 9.81 µM (active) | AC50 [7]: 2.07 µM (active) | AC50 [4]: 14.5 µM (active)

CCCCCCCCCCCCCN1CC(C)OC(C)C1 (stereo not given)
outcome [2]: inactive

Nc1ccc(Cl)cc1N
outcome [2]: inactive

Nc1ccc(Cc2ccc(N)cc2)cc1
AC50 [8]: 2.83 µM (active)

Nc1ccc(N=Nc2ccccc2)cc1
outcome [1]: inactive | AC50 [2]: 25 µM (active)

Cc1cc(N=Nc2ccccc2C)ccc1N
outcome [1]: inactive | outcome [5]: inactive

CS(=O)(=O)NC(=O)c1cc(Oc2ccc(C(F)(F)F)cc2Cl)ccc1[N+](=O)[O-]
outcome [2]: inactive

CC(C)(C)C(O)(CCc1ccc(Cl)cc1)Cn1cncn1 (stereo not given)
outcome [3]: inactive

CCCCCCCCn1sccc1=O
outcome [9]: inactive | AC50 [7]: 26 µM (active) | AC50 [4]: 18.2 µM (active)

Source: PubChem BioAssay (EPA / NIEHS)
